Compounds with a hit are over-represented: about 21% of the library has one in this group of screens.
Pf growth 96h = P. falciparum growth inhibition at 96 hour, primary screen for plastid delayed-death inhibitors. actives 6.9% (n = 320,000). P. falciparum luciferase reporter growth, 96 h. Potency, µM (doses to about 28.7 µM), without a hit: at the highest dose activity change, negative = inhibition, hits mostly inhibitors; active means well fitted inhibition curve with a large enough effect; inconclusive means small, poorly fitted or top-dose-only effect, or another doubt; inactive means no such curve, though single readings can be large or run the other way; further: potency means the concentration at half of the fitted maximal effect; on the % scale 0 is the no-effect control and ±100 the full control effect
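Two-generation exposure (96 h) targets delayed-death phenotype. Reporter parasites carrying integrated firefly luciferase, in red cells at 2% hematocrit and 0.05% parasitemia final, kept at 37 C, 5% CO2; luminescence loss indicates inhibition.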
NS1 function inh = influenza NS1 inhibition | Potency, µM (titrated, usually from 46.1 µM), without a hit: at the highest dose activity, positive = more growth | actives 0.4% (n = 270,000) | AID 2326; further: potency means the concentration at half of the fitted maximal effect; actives are rising curves; nearly all actives have a fitted effect of over 50% in size
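Growth recovery, yeast-based: influenza A NS1 expressed in S. cerevisiae causes slow growth, and suppressors are detected by OD600. The parent strain without NS1 is used as positive control.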
CHX counter = counter-screen hit for Shiga toxin inhibitors, cycloheximide. cell reporter, cycloheximide protein synthesis inhibition counterscreen. max response, %. actives 12% (n = 300,000). AID 2314; in the data active means max response mostly above about 13%, no sharp cut-off; inactive means mostly below about 14%; further: read at 38.3 µM for the half of the compounds with a filed dose; 0% is about no effect
Shiga inhibitor = Shiga toxin inhibition | Vero cells, Shiga toxin protein synthesis inhibition reporter | inhibition, % at 38.7 µM | actives 9.2% (n = 290,000); in the data active means inhibition mostly above about 28%, no sharp cut-off; inactive means mostly below about 43%; further: 0% is about no effect
Pf growth 48h = inhibits P. falciparum growth in the first generation, 48 h; P. falciparum luciferase growth in erythrocytes, 48 h; actives 5.9% (n = 310,000); Potency, µM (highest dose often 28.7 µM), for the others: top-dose activity change, negative = inhibition, hits mostly inhibitors; AID 504832; active means well fitted inhibition curve with a large enough effect; inconclusive means small, poorly fitted or top-dose-only effect, or another doubt; inactive means no such curve, though single readings can be large or run the other way; further: potency means the concentration at half of the fitted maximal effect; on the % scale 0 is the no-effect control and ±100 the full control effect
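In quantitative HTS format, infected erythrocytes bearing luciferase-reporter parasites were treated for a single generation at 37 C. Luminescence after adding detection reagent served as the growth measure.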
SARS PLpro yeast = blocks SARS-CoV papain-like protease in a yeast assay. S. cerevisiae expressing SARS-CoV PLpro, growth rescue. Potency, µM (top dose mostly 32.9 µM), for inactives: top-dose activity, positive = growth rescue, hits mostly activators. actives 0.19% (n = 330,000). AID 485353; further: potency means the concentration at half of the fitted maximal effect; 0% is about no effect; nearly all actives have a fitted effect of over 55% in size
Starred values were filed as active, the others as inactive; ? = inconclusive; . = not tested or not shown; [ ] = remark or other dose. Unless noted, the call rests on the fitted dose curve.

SMILES | Pf growth 96h | NS1 function inh | CHX counter | Shiga inhibitor | Pf growth 48h | SARS PLpro yeast
CCC(C)(C)NC(=O)C(C(C)C)N(CC1CCCO1)C(=O)CNS(=O)(=O)c1ccc(F)cc1 (stereo not drawn) | 15% | 5% | -4 | -6 | ? | -2%
Cc1ccc(S(=O)(=O)CCC(=O)OCC(=O)c2c[nH]c3ccccc23)cc1 | -33% | -7% | 2 | 12 | -1% | 2%
C/C(=N\Nc1ccc(C)c(Cl)c1)c1cccnc1 | -4% | -52% | 41* | 89* | ? | -7%
O=C(Cn1nnc(-c2cccs2)n1)NCCc1ccccc1 | ? | 8% | 20* | 29 | 17% | -3%
COCCn1cnnc1SCC(=O)Nc1cc(OC)c([N+](=O)[O-])cc1C | ? | 1% | -6 | -5 | ? | -3%
COC(=O)CNC(=O)CSc1nnc(C)c(=O)[nH]1 | 288% | 13% | 4 | 2 | -8% | 9%
N#Cc1cc(Oc2cccc3cccnc23)c(-n2nnc3ccccc32)cc1C#N | -2% | -132% | -11 | -45 | 1.9µM* | -11%
CNC(=O)c1c(Br)cnn1-c1ccc(C)cc1 | 148% | -3% | 35* | 42* | 105% | 0%
CSc1ccccc1NC(=O)COc1ccccc1Cl | ? | -54% | 51* | 132 | 33% | -20%
Cc1cccc(N(C)S(=O)(=O)c2c(C)noc2C)c1 | 9.3µM* | 3% | -3 | 2 | 8% | -9%
CCOc1ccc(N2CC(C(=O)Nc3cc(Cl)ccc3-n3cncn3)CC2=O)cc1 (stereo not drawn) | 33% | . | . | . | 1% | -1%
CCOC(=O)C1=C(OCc2ccc(Cl)cc2)C2C=C(C)C=CC2N=C1 (stereo not drawn) | 12µM* | 6% | 1 | -8 | . | -6%
CCN(CC)CCCNC(=O)C1CCC(CNS(=O)(=O)c2ccc(Cl)cc2)CC1 (stereo not drawn) | -46% | -2% | 2 | -9 | 5% | 1%
Cn1c(NC(=O)Cc2ccc(F)cc2)cc(=O)n(C)c1=O | 24% | 0% | -2 | -15 | . | 2%
COc1ccc2[nH]c3c(c2c1)CCNC3C1CC=C(C)CC1 (stereo not drawn) | 22% | 5% | -1 | -4 | ? | 2%
CC(C)=C1SC(N2CCCCC2)=NC1=O | ? | 1% | 11 | -4 | . | -11%
O=C(Nc1ccc(-c2nc3ncccc3o2)cc1)c1ccco1 | . | -69% | 27* | 66* | 56% | -4%
Cc1cccc(/C=N/n2c(-c3ccccn3)n[nH]c2=S)c1 | -19% | 10% | 35* | 47* | 17% | 7%
Cn1c(N)c(C(=O)COC(=O)/C=C/c2cccc(F)c2)c(=O)n(C)c1=O | -83% | . | . | . | 12µM* | -1%
COc1ccc2oc(=O)c(C(=O)N3CCc4ccccc43)cc2c1 | 8% | -3% | -1 | -14 | 8% | -2%
N#Cc1cc2c(nc1SCc1nc3ccccc3[nH]1)CCC2 | -1% | -120% | 44* | 22 | -16% | -31%
COc1ccc(C2c3ccc4ccccc4c3Oc3ncn(CCN(C)C)c(=N)c32)cc1 (stereo not drawn) | ? | -10% | -10 | -16 | 2.3µM* | -2%
CCC(C)(C)n1nnnc1C(c1ccncc1)N1CCN(c2cccc(OC)c2)CC1 (stereo not drawn) | 2.6µM* | 4% | -1 | -2 | 0% | 1%
CSc1nc(N)nc(C2CC2)n1 | 37% | 1% | -3 | -25 | 143% | 1%
Cn1ccnc1SCC(=O)N1CCc2ccccc21 | 3% | 14% | 31* | 79* | 124% | -9%
SMILES | Pf growth 96h | NS1 function inh | CHX counter | Shiga inhibitor | Pf growth 48h | SARS PLpro yeast
Cc1ccc(Cl)c2sc(NC(=O)C3=COCCO3)nc12 | 119% | -30% | 27* | 74* | 65% | -5%
O=C(CCCl)N1CCN(c2nc(-c3ccccc3)cs2)CC1 | ? | 23% | 33* | 69* | 22% | -1%
COc1ccc(N2CCN(C(=O)Cn3nnc(-c4cccs4)n3)CC2)cc1 | ? | -4% | 2 | -24 | -2% | 3%
Cc1ccc(CN(C(=O)c2cc(=O)c3cc(Cl)c(C)cc3o2)C2CCS(=O)(=O)C2)cc1 (stereo not drawn) | 4.7µM* | 9% | -3 | -16 | ? | 4%
CCOC(=O)CN(C)Cc1cn[nH]c1-c1ccc2cc(OC)ccc2c1 | ? | -5% | 20 | 20 | 3% | 3%
Cc1ccc(NP(=O)(Nc2ccc(C)cc2)Oc2ccccc2)cc1 | -29% | . | 24* | 20 | 208% | -5%
CCC/C=N/NC(=O)c1ccccc1O | 1% | 0% | 18* | 47* | -2% | -2%
Cn1c(=O)c2ccccc2n2c(CCl)nnc12 | ? | 10% | -5 | -6 | ? | -12%
C(=N\Nc1nc2ccccc2[nH]1)/c1ccccc1 | -22% | -2% | 49* | 76* | ? | -1%
CCCC(c1nnnn1C1CCCCC1)N1CCN(C2CCCC2)CC1 (stereo not drawn) | . | -3% | -6 | -12 | -3% | 0%
Cc1cnc(C(=O)OC(C)C(=O)Nc2cccc3ccccc23)cn1 (stereo not drawn) | 46% | . | . | . | 26% | 0%
CN(Cc1ccc(OC(F)F)cc1)C(=O)c1ccc2c(=O)n3c(nc2c1)CCC3 | ? | . | . | . | ? | -4%
COc1ccc(CNc2ncc(-c3ccc(F)cc3)n2C)cc1OC | ? | 10% | -3 | . | -2% | 1%
C=CCOc1ccc(/C=N/NC(=O)CN(c2cc(Cl)ccc2OC)S(=O)(=O)c2ccc(C)c([N+](=O)[O-])c2)cc1 | -10% | 10% | 0 | -11 | ? | -6%
O=C(O)c1ccc2c(=O)[nH]c(CCl)nc2c1 | 13µM* | . | 0 | -5 | ? | -4%
Cc1onc(-c2c(F)cccc2Cl)c1C(=O)OCC(=O)c1c(N)n(C)c(=O)n(C)c1=O | ? | . | -2 | -10 | ? | -2%
O=C(Nc1c2c(nn1-c1ccc(F)cc1)CS(=O)(=O)C2)C1CCCC1 | 10µM* | -3% | -2 | -11 | 4% | -3%
OC[C@@H](O)C(O[C@@H]1O[C@@H](CO)[C@H](O)[C@H](O)[C@H]1O)[C@H](O)[C@@H](O)CO (stereo partly drawn) | ? | . | . | . | -23% | .
CCN1CCCC1CNC(=S)Nc1ccc(C(C)=O)cc1 (stereo not drawn) | -24% | . | 14 | -19 | 15µM* | 0%
COCCNC(=O)CN(C(=O)Cn1nnc2ccccc21)c1ccc(F)c(Cl)c1 | 10µM* | 3% | -2 | -18 | 18% | 11%
Cc1csc(SCC(=O)Nc2nnc(C)s2)n1 | -5% | -8% | -2 | 3 | -10% | 0%
Cn1c(=O)c2c(nc(NCc3ccccc3)n2C)n(C)c1=O | . | -4% | -2 | -21 | -7% | -16%
Cc1ccc(NC(=O)Nc2cnccn2)cc1Cl | 13% | . | 23* | 70* | 43% | -4%
CCOC(=O)c1c(C)oc2cc(Cl)c(O)c(CN(C)C)c12 | ? | -3% | 39* | 69* | ? | 1%
CSc1ccc(Cl)c(C(=O)Nc2ccc(Cl)cn2)c1 | 7.4µM* | -3% | 1 | 1 | 11% | -1%
CC1=CCn2c(=O)c3ccccc3c(=O)n2C1 | 74% | -7% | 11 | 14 | 19% | -3%
